The full data set covers some 8,800 targets. This sample favours those with a hit. About 0.5% of all pairs of compound and target were hits. Unmarked numbers belong to inactive results.
Assays:
Test in all cases: log2 fold change, soluble protein after heating vs DMSO (PISA); higher = thermal stabilisation; K562 lysate, 10 uM; active = over 0.2 and 3.5 SD of the protein, either way, in both replicates (recomputed)
[1] = compound: CCCS(=O)(=O)Nc1ccc(F)c(C(=O)c2c[nH]c3ncc(-c4ccc(Cl)cc4)cc23)c1F [vemurafenib]
Outline: (§1)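 K562 pellets were dounce-homogenised in PBS pH 7.4 with 1 mM MgCl2, and the crude extract at 1 mg/mL protein was treated with 10 μM compound for 30 min. Aliquots were heated for 3 min across 48°C-58°C, pooled, and brought to 0.5% NP-40 at 4°C; soluble protein was the supernatant after 21,000xg for 90 min. Soluble protein was quantified by TMTpro 16plex LC-MS/MS with channel sums equalised, and reported as log2 fold change in thermal stability against DMSO controls, with values from duplicates.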

[2] = compound: CCCS(=O)(=O)Nc1ccc(F)c(C(=O)c2c[nH]c3ncc(Cl)cc23)c1F
Outline: as §1

[3] = compound: CCN(CCCOc1ccc2c(Nc3cc(CC(=O)Nc4cccc(F)c4)[nH]n3)ncnc2c1)CCOP(=O)(O)O [barasertib]
Outline: as §1

[4] = compound: CC[C@@H]1C(=O)N(C)c2cnc(Nc3ccc(C(=O)NC4CCN(C)CC4)cc3OC)nc2N1C1CCCC1
Outline: as §1

[5] = compound: CC[C@@H]1C(=O)N(C)c2cnc(Nc3ccc(C(=O)N[C@H]4CC[C@H](N5CCN(CC6CC6)CC5)CC4)cc3OC)nc2N1C(C)C [volasertib]
Outline: as §1

[6] = compound: CCn1c(C(=O)N(C2CC2)C2CC2)cc2c3c(ncn3C)c(Nc3cc(C)n(C)n3)nc21
Outline: as §1

[7] = compound: CCn1cc(-c2ccnc3[nH]c(-c4cccc(CN(C)C)c4)cc23)c(-c2ccc(NC(=O)N(C)C)cc2)n1
Outline: as §1

[8] = compound: CN1CCC(CNc2ccc3ncc(-c4cccc(OC(F)(F)F)c4)n3n2)CC1
Outline: as §1

[9] = compound: CN1CCN(CCOc2cc(OC3CCOCC3)c3c(Nc4c(Cl)ccc5c4OCO5)ncnc3c2)CC1 [saracatinib]
Outline: as §1

[10] = compound: CN1CCN(c2nc(C3=C(c4c[nH]c5ccccc45)C(=O)NC3=O)c3ccccc3n2)CC1 [sotrastaurin]
Outline: as §1

[11] = compound: CN1CC[C@H](c2c(O)cc(O)c3c(=O)cc(-c4ccccc4Cl)oc23)[C@H](O)C1 [alvocidib]
Outline: as §1

[12] = compound: CN1CCc2c(c3ccccc3n2Cc2ccc(C(=O)NO)cc2)C1 [Tubastatin A]
Outline: as §1

[13] = compound: CNC(=O)C1=CC=CC=C1NC2=NC(=NC=C2Cl)NC3=C(C=C(C=C3)N4CCOCC4)OC
Outline: as §1

[14] = compound: CNC(=O)c1ccc(Nc2ncc(C(F)(F)F)c(NCc3nccnc3N(C)S(C)(=O)=O)n2)cc1 [defactinib]
Outline: as §1

[15] = compound: CNc1nc(-c2ccc3c(N)n[nH]c3c2)cc(N2C[C@@H](C(=O)NC3CCCCC3)CC[C@H]2C)n1
Outline: as §1

[16] = compound: COC(=O)N[C@@H](C)CNc1nccc(-c2cn(C(C)C)nc2-c2cc(Cl)cc(NS(C)(=O)=O)c2F)n1 [encorafenib]
Outline: as §1

[17] = compound: COC(=O)[C@H](CCSC)NC(=O)C1=C(C=C(C=C1)NC[C@H](CS)N)C2=CC=CC=C2
Outline: as §1

[18] = compound: COc1cc(Nc2ncc3c(n2)-c2ccc(Cl)cc2C(c2c(F)cccc2OC)=NC3)ccc1C(=O)O [alisertib]
Outline: as §1

[19] = compound: COc1cc2nc(-c3cc(F)ccc3O)nc(N[C@@H]3CNC[C@H]3C(C)(C)O)c2cc1OC
Outline: as §1

[20] = compound: COc1cc2ncnc(Nc3ccc(F)c(Cl)c3)c2cc1OCCCN1CCOCC1 [gefitinib]
Outline: as §1

AIMP1 isoform 2 (UniProt Q12904)
Sequence of UniProt Q12904 (Q12904 whole entry, looked up): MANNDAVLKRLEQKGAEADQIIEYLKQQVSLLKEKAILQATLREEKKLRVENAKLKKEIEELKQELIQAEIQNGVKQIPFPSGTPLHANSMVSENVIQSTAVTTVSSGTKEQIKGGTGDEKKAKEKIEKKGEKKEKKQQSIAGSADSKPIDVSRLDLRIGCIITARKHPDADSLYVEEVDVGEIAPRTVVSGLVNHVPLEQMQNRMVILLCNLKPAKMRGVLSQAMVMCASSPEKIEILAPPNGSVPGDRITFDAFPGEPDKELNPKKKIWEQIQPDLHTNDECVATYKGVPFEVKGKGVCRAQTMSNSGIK
log2 fold change [1]: 0.001
log2 fold change [2]: 0.018
log2 fold change [3]: 0.015
log2 fold change [4]: -0.036
log2 fold change [5]: -0.057
log2 fold change [6]: 0.025
log2 fold change [7]: -0.024
log2 fold change [8]: -0.081
log2 fold change [9]: 0.023
log2 fold change [10]: -0.001
log2 fold change [11]: 0.056
log2 fold change [12]: -0.118
log2 fold change [13]: 0.01
log2 fold change [14]: 0.018
log2 fold change [15]: 0.028
log2 fold change [16]: -0.005
log2 fold change [17]: 0.11
log2 fold change [18]: 0.004
log2 fold change [19]: -0.009
log2 fold change [20]: -0.029

ABHD17B (UniProt Q5VST6)
Sequence of UniProt Q5VST6 (Q5VST6 whole entry, looked up): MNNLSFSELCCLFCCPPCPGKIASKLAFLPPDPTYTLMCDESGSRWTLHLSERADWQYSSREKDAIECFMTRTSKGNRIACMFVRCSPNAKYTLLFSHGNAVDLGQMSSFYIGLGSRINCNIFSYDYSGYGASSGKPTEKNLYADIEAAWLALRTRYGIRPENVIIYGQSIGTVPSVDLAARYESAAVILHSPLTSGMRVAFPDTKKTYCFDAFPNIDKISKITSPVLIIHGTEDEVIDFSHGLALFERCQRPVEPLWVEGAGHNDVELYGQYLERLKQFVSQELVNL
log2 fold change [1]: 0.051
log2 fold change [2]: -0.002
log2 fold change [3]: -0.073
log2 fold change [4]: 0.234
log2 fold change [5]: 0.094
log2 fold change [6]: -0.034
log2 fold change [7]: 0.08
log2 fold change [8]: 0.054
log2 fold change [9]: 0.092
log2 fold change [10]: -0.002
log2 fold change [11]: 0
log2 fold change [12]: -0.016
log2 fold change [13]: -0.003
log2 fold change [14]: 0.064
log2 fold change [15]: -0.099
log2 fold change [16]: 0.059
log2 fold change [17]: -0.642 (active)
log2 fold change [18]: 0.06
log2 fold change [19]: -0.011
log2 fold change [20]: 0.043

ACADM isoform 2 (UniProt P11310)
Sequence of UniProt P11310 (P11310 whole entry, looked up): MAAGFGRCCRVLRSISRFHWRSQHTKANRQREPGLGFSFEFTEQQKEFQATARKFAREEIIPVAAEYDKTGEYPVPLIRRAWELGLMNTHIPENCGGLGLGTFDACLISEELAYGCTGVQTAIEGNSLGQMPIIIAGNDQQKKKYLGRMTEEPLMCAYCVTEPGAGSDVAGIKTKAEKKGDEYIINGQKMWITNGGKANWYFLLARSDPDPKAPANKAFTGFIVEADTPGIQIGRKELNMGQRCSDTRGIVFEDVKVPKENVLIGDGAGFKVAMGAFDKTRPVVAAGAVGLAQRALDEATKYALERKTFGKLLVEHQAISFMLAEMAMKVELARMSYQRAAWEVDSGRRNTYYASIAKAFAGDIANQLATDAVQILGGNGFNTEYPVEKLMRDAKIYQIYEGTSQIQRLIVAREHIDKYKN
log2 fold change [1]: 0.02
log2 fold change [2]: -0.011
log2 fold change [3]: 0.069
log2 fold change [4]: 0.001
log2 fold change [5]: -0.062
log2 fold change [6]: -0.051
log2 fold change [7]: -0.031
log2 fold change [8]: -0.046
log2 fold change [9]: -0.023
log2 fold change [10]: 0.67 (active)
log2 fold change [11]: -0.022
log2 fold change [12]: -0.012
log2 fold change [13]: 0.046
log2 fold change [14]: -0.01
log2 fold change [15]: 0.386 (active)
log2 fold change [16]: -0.032
log2 fold change [17]: 0.13
log2 fold change [18]: 0.062
log2 fold change [19]: 0.09
log2 fold change [20]: -0.024

ACADS (UniProt P16219)
Sequence of UniProt P16219 (P16219 whole entry, looked up): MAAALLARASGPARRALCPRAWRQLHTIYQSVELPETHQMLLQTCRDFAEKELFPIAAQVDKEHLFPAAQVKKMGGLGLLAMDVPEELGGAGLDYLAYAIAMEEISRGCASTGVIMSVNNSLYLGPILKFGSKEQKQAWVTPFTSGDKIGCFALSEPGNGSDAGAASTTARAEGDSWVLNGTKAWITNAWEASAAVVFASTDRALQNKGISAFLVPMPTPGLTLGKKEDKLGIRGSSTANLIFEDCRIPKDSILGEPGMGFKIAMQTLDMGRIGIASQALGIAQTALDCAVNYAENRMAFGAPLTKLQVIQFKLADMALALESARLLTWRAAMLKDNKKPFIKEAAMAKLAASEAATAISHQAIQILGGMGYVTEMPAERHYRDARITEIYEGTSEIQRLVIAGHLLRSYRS
log2 fold change [1]: 0.023
log2 fold change [2]: 0.017
log2 fold change [3]: 0.006
log2 fold change [4]: -0.039
log2 fold change [5]: -0.016
log2 fold change [6]: -0.02
log2 fold change [7]: 0.016
log2 fold change [8]: 0.003
log2 fold change [9]: -0.026
log2 fold change [10]: -0.026
log2 fold change [11]: -0.011
log2 fold change [12]: -0.003
log2 fold change [13]: 0.019
log2 fold change [14]: -0.011
log2 fold change [15]: 0.014
log2 fold change [16]: -0.034
log2 fold change [17]: 0.071
log2 fold change [18]: -0.003
log2 fold change [19]: -0.037
log2 fold change [20]: -0.023

ASPH (UniProt Q12797)
Sequence of UniProt Q12797 (Q12797 whole entry, looked up): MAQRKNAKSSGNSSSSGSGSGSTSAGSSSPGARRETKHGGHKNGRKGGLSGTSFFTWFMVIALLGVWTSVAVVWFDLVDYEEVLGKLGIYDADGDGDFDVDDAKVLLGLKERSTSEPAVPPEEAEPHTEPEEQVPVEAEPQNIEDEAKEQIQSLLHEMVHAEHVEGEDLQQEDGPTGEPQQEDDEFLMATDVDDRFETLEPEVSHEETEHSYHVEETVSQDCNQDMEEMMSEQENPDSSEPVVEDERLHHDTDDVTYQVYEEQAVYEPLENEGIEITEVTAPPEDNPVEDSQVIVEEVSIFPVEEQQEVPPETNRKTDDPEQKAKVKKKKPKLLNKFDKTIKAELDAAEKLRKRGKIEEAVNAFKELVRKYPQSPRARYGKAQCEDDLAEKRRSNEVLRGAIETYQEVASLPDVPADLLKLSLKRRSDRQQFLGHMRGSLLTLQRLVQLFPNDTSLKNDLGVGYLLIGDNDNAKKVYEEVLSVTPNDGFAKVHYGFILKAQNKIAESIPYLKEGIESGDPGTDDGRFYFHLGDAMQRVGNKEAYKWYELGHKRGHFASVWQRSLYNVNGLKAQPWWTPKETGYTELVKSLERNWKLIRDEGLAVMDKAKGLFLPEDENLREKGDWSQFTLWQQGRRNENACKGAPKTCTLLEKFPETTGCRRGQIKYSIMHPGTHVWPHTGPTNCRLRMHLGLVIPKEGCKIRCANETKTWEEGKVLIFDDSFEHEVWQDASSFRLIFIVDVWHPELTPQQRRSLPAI
log2 fold change [1]: 0.009
log2 fold change [2]: 0.009
log2 fold change [3]: -0.001
log2 fold change [4]: 0.03
log2 fold change [5]: 0.002
log2 fold change [6]: -0.018
log2 fold change [7]: 0.011
log2 fold change [8]: -0.024
log2 fold change [9]: 0.055
log2 fold change [10]: 0.01
log2 fold change [11]: -0.012
log2 fold change [12]: 0.018
log2 fold change [13]: -0.01
log2 fold change [14]: 0.023
log2 fold change [15]: -0.006
log2 fold change [16]: 0.018
log2 fold change [17]: -0.047
log2 fold change [18]: 0.042
log2 fold change [19]: -0.025
log2 fold change [20]: -0.041

AMPD3 isoform 4 (UniProt Q01432)
Sequence of UniProt Q01432 (Q01432 whole entry, looked up): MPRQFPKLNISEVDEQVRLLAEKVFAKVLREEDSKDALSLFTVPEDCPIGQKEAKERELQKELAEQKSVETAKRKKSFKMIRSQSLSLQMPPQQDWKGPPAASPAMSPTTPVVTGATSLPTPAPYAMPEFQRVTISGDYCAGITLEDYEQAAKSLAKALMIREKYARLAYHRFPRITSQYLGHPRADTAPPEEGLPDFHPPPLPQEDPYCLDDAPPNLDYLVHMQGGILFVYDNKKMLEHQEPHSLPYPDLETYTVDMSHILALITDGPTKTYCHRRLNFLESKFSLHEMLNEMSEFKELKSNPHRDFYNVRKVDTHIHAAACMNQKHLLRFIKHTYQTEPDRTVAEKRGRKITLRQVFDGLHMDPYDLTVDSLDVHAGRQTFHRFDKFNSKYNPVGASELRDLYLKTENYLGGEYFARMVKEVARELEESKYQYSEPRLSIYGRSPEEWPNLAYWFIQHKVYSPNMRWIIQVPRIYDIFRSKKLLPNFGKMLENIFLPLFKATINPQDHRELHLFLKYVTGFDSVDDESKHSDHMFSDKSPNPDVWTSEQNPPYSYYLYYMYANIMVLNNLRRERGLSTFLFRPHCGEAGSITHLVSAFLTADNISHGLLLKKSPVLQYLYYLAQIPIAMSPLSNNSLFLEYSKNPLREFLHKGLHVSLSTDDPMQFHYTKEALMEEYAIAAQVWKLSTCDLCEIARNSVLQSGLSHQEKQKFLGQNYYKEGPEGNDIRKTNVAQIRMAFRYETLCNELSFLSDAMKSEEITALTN
log2 fold change [1]: -0.021
log2 fold change [2]: 0.005
log2 fold change [3]: 0.017
log2 fold change [4]: -0.033
log2 fold change [5]: -0.026
log2 fold change [6]: -0.029
log2 fold change [7]: 0.1
log2 fold change [8]: -0.046
log2 fold change [9]: 0.043
log2 fold change [10]: 0.024
log2 fold change [11]: 0.012
log2 fold change [12]: 0.027
log2 fold change [13]: 0.015
log2 fold change [14]: 0.011
log2 fold change [15]: -0.034
log2 fold change [16]: -0.013
log2 fold change [17]: 0.103
log2 fold change [18]: 0.008
log2 fold change [19]: -0.068
log2 fold change [20]: 0.012

ARAP1 (UniProt Q96P48)
Sequence of UniProt Q96P48 (Q96P48 whole entry, looked up): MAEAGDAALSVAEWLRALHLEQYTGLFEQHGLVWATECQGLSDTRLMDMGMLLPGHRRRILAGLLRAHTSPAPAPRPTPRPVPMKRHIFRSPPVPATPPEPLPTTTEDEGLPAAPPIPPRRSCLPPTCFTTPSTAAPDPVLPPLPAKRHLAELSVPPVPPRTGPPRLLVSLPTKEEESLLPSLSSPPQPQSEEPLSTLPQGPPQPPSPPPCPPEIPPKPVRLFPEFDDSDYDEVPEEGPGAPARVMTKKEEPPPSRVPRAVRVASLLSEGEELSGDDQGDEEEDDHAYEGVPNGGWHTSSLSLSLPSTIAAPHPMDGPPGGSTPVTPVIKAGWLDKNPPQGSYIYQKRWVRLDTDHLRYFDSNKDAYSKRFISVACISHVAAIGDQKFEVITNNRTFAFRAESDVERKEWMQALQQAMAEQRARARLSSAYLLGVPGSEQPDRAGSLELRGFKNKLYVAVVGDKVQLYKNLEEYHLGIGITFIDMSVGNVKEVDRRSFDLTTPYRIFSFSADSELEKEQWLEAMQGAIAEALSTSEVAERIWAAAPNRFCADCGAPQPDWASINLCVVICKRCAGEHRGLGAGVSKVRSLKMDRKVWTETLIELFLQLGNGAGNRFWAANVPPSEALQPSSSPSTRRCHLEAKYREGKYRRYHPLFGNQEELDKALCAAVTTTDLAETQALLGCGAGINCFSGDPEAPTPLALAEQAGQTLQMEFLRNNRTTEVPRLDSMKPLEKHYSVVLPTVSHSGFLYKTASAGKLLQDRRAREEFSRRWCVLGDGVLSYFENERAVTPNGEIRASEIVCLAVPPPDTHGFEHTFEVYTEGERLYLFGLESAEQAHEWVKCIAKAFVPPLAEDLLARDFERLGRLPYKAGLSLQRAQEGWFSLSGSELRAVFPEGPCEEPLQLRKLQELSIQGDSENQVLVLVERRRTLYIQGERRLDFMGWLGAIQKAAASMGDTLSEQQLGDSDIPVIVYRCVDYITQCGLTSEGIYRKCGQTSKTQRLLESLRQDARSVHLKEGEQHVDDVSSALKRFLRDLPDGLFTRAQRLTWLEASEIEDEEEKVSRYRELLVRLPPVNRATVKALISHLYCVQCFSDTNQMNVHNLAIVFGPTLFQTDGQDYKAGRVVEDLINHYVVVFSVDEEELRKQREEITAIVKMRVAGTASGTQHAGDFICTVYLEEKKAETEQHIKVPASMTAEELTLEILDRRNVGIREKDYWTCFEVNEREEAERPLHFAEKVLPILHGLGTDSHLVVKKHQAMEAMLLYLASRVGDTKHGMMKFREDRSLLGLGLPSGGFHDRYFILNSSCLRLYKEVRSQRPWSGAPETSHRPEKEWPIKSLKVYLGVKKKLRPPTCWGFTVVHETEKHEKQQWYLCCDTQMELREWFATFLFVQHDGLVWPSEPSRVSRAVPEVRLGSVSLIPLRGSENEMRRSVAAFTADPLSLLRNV
log2 fold change [1]: -0.014
log2 fold change [2]: 0.006
log2 fold change [3]: 0.013
log2 fold change [4]: -0.034
log2 fold change [5]: -0.085
log2 fold change [6]: 0.029
log2 fold change [7]: -0.076
log2 fold change [8]: 0.015
log2 fold change [9]: -0.001
log2 fold change [10]: 0.006
log2 fold change [11]: -0.027
log2 fold change [12]: -0.135
log2 fold change [13]: 0.033
log2 fold change [14]: 0.075
log2 fold change [15]: 0.017
log2 fold change [16]: 0.06
log2 fold change [17]: 0.078
log2 fold change [18]: 0.015
log2 fold change [19]: 0.003
log2 fold change [20]: 0.041

AK4 (UniProt P27144)
Sequence of UniProt P27144 (P27144 whole entry, looked up): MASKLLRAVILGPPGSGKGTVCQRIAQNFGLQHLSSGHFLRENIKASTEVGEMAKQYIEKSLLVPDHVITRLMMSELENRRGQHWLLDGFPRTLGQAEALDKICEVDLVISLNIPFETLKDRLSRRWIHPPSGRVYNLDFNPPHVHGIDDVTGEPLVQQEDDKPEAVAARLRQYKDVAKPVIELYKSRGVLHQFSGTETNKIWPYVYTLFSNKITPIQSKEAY
log2 fold change [1]: -0.068
log2 fold change [2]: 0.018
log2 fold change [3]: 0.11
log2 fold change [4]: -0.057
log2 fold change [5]: -0.024
log2 fold change [6]: 0.023
log2 fold change [7]: -0.036
log2 fold change [8]: -0.002
log2 fold change [9]: -0.016
log2 fold change [10]: 0.05
log2 fold change [11]: 0.025
log2 fold change [12]: 0.036
log2 fold change [13]: -0.008
log2 fold change [14]: 0.003
log2 fold change [15]: 0.009
log2 fold change [16]: 0.006
log2 fold change [17]: -0.07
log2 fold change [18]: 0.026
log2 fold change [19]: -0.034
log2 fold change [20]: -0.043

Source: the supplement of paper PMC10849652
